# Reference: ChEMBL document CHEMBL4513216, “Probing the Open Global Health Chemical Diversity Library for Multistage-Active Starting Points for Next-Generation Antimalarials” (ACS Infect Dis, 2020)
# About 2,700 (4%) of roughly 68,000 compounds showed an effect of 50% or more. This excerpt belongs to a sample that is enriched for strong results.
# System: Plasmodium berghei
# Assay: Screen against P. berghei liver stage (PbLuc), transformed with Luciferase, at 2uM
# Assay type: functional, HepG2
# Settings: tested at 2 uM
row,Structure (SMILES),INHIBITION [%]
1,Cc1noc(C(C)N2CCN(c3ncnc4sccc34)CC2)n1 (configuration not stated),52.89
2,CC(Cn1ccnc1)NC(=O)NCc1cccnc1OC1CCCC1 (configuration not stated),8.42
3,OCCN1CCN(Cc2coc(-c3ccccc3Cl)n2)CC1,58.53
4,CN(Cc1noc(C2CC2)n1)C1CCCN(c2cccnn2)C1 (configuration not stated),-13.24
5,COc1c(CNC(C)c2sc(C)nc2C)c(C(C)C)nn1C (configuration not stated),59.99
6,O=S(=O)(NCC1(c2cccs2)CCCC1)c1cccnc1,58.53
7,Cc1cccc(CN2CCC3(CC2)CN(c2cnn(C)c2)C(=O)CO3)n1,-29.81
8,CC(C)C[C@H](Nc1nc(C2CCCC2)nc2c1cnn2C)C(N)=O,52.38
9,CC(O)CN1CCN(C(=O)c2cnn(-c3ccccc3F)c2)CC1 (configuration not stated),-7.05
10,COCc1nc(C(=O)N2CCN(Cc3ccsc3)CC2)cs1,8.93
11,Cn1cccc1C(=O)N1CCO[C@H]2[C@H](OCc3cccnc3)CC[C@@H]21,0.32
12,Cc1nc(N2CCN(C(=O)C3CC3)CC2)c2c(n1)c(C)nn2C,51.57
13,CCN(CC1CCOC1)C(=O)NCc1nnc2n1CCCCC2 (configuration not stated),7.24
14,CC1(C)CN(CC(F)(F)F)CCN1CC(=O)NC1CCCC1,37.42
15,COCCN1C[C@@H](C(=O)O)[C@H](c2ccccc2C)C1,42.2
16,C[C@@H]1CN(C(=O)CCc2nncn2C)C[C@@]1(O)C1CCC1,52.08
17,Cc1nc(N2CCN(C(=O)c3ccncc3)CC2)c2c(n1)c(C)nn2C,4.87
18,CC(C)=CCC/C(C)=C/CN1CCN(C)C2(CCNC(=O)CC2)C1 (configuration not stated),43.94
19,COCCN(Cc1cccnc1)S(=O)(=O)c1cc(C)ccc1F,37.79
20,CC(NCc1nnc2n1CCCC2)c1nc(-c2cccs2)no1 (configuration not stated),26.14
21,Cc1cc(CC(C)NC(=O)Cc2cc(F)ccc2C)[nH]n1 (configuration not stated),27.47
22,Cc1ccc2nc(CN(C)Cc3ccc(C)o3)cc(=O)n2c1,5.02
23,Cc1ccnc(SCC(=O)Nc2csc3nc(=O)c(C)nn23)n1,35.42
24,CC[C@@H]1N(CC2CCOCC2)CCC[C@]12CCC(=O)N2,20.88

row,Structure (SMILES),INHIBITION [%]
1,Cc1c(Cl)c(CN2CCCC2Cn2cncn2)nc2ccccc12 (configuration not stated),-8.32
2,COc1cc(C#N)ccc1OCC(=O)NS(=O)(=O)c1ccccc1,-0.89
3,Cc1c(C2CCOC(C)(C)C2)nc(N)c(C#N)c1-c1ccc(O)cc1 (configuration not stated),-11.34
4,Cc1ccc(N2CCCC(NCc3cccc4c3OCCO4)C2)nn1 (configuration not stated),15.13
5,OCC1CCCCN1CCn1ccnc1-c1ccc2c(c1)OCCO2 (configuration not stated),63.46
6,Cn1cc(CN2CCn3cc(CNC(=O)c4cccn4C)nc3C2)cn1,16.22
7,CSc1ncccc1C(=O)NCc1ccc(N(C)C)cc1,10.65
8,CN(c1ccc(CNC(=O)c2ccc(O)nc2)cc1)C1CCCCC1,51.76
9,NC(=O)NCC(=O)N1CCC(c2cc(-c3ccccc3Cl)n[nH]2)CC1,39.65
10,CN(Cc1ccco1)Cc1cnc2n1CCN(c1ccccn1)CC2,-18.6
11,c1cnc(-c2nc(CN3CCN(CC4CC4)CC3)cs2)nc1,24.88
12,CCc1noc(CN2CCC(C(=O)Nc3cnn(CC)c3)CC2)n1,49.9
13,COCC(=O)N1CCCCC1c1ccnc(Nc2cnccn2)n1 (configuration not stated),11.55
14,COCCO[C@H]1CCN(C(=O)c2ccno2)[C@H]1Cc1cnn(C)c1,1.02
15,c1ccc2[nH]c(C3CCN(Cc4nc(C5CC5)no4)CC3)cc2c1,-3.99
16,COc1ccc(OC)c(CN(C)c2ncc(S(N)(=O)=O)s2)c1,-28.18
17,CC(C)CC(NC(=O)CSc1ccc(F)c(Cl)c1)C(=O)O (configuration not stated),14.54
18,CC(C)N1CCOCC2(CCN(c3cnccn3)CC2)C1,-10.43
19,O=C1CC(c2cccs2)c2snc(C(=O)O)c2N1 (configuration not stated),-4.4
20,CC(C)CC(C)NCCCN1CCCN(C)CC1 (configuration not stated),19.13
21,Cc1cccc(=O)n1CCC(=O)N1CC[C@](C)(O)[C@H](C)C1,-4.52
22,CC(Cc1c(F)cccc1F)NC(=O)CSCC(N)=O (configuration not stated),14.19
23,Clc1ccc2oc(C3CCN(Cc4nc(C5CC5)no4)CC3)nc2c1,10.11
24,CCOCCn1c(=O)[nH]c2cc(C(=O)N(C)Cc3nc(C)c[nH]3)ccc21,11.64

row,Structure (SMILES),INHIBITION [%]
1,Cc1ccc(C2c3c(n[nH]c3C)N=C3COC(=O)C32)cc1C (configuration not stated),28.23
2,CCN(CCC(F)(F)F)S(=O)(=O)c1cccc(F)c1C#N,-46.3
3,O=C1N(Cc2ccc(F)c(F)c2)CCCC1(O)CNCc1cccnc1 (configuration not stated),-0.06
4,CC1=Nc2c(c(=O)[nH]n2C(C)C)C(c2cccs2)S1 (configuration not stated),63.91
5,CCOc1ncccc1C(=O)N1CCCC(n2nc(C)cc2C)C1 (configuration not stated),58.29
6,CC(C)C(=O)N1CC[C@H]2N(C)CC[C@@]2(C(=O)Nc2ccccc2)CC1,17.69
7,Cc1ccc2nc(CN3CCN(C4CCCC4)C(=O)C3)cc(O)c2c1,-87.32
8,CC(C)c1nn(C)c(N(C)C)c1CNCc1ccc(N(C)C)nc1,-4.43
9,O=C(Nc1cnc2n1CCCC2)c1cccc(NC(=O)C2CCCC2)c1,22
10,O=C(CN1CC(c2ccccc2)CC1=O)N1CCC(c2ncc[nH]2)CC1 (configuration not stated),-63.6
11,CCOc1ncnc2c1CCN(c1cc(C(F)(F)F)ncn1)CC2,-17.38
12,Cc1c(CN2CCCC(O)C2)[nH]c2ccc(F)cc12 (configuration not stated),-1.51
13,O=C(CCC1CCCO1)NCc1ccccc1Cn1cncn1 (configuration not stated),64.16
14,c1ccc(CN2Cc3[nH]nc(COCC4CC4)c3C2)nc1,28.5
15,Cc1occc1-c1nc(NC2CCCC2)ncc1-c1ccccn1,11.97
16,Cc1cc(N(C)C)nc(N2CCn3c(nnc3C(C)C)C2)n1,-6.64
17,Cc1nc(C)c(CN2CCOC[C@H](Oc3ccc(S(C)(=O)=O)cc3)C2)s1,-40.15
18,O=C1[C@H]2CN(CC3CC3)C[C@H]2CN1Cc1cccc(F)c1,26.52
19,Cc1noc(C(C)C)c1C(=O)NCCN1CCCCCC1=O,60.21
20,Cc1nn(C)c(Oc2ccccc2)c1CNC1CCOc2ccccc21 (configuration not stated),-15.64
21,Cc1ccc(CNC(CN2CCN(C)CC2)c2ccccc2)cc1 (configuration not stated),-10.6
22,CCc1ncc(C(=O)NCCNc2ccncc2)s1,-23
23,Cn1ccc(CS(=O)(=O)Cc2ccccc2)cc1=O,36.53
24,Cc1cccc(-n2cc(C(=O)N3CCCC(n4cccn4)C3)nn2)c1 (configuration not stated),58.53
